Test results from PubChem BioAssay (NCATS).
Inconclusive results are not listed. The source made the active and inactive calls. Calls come from the whole dose curve; as a rule, active = well fitted inhibition curve with a large enough effect in the repeat runs; inconclusive = weak or mixed curves; inactive = flat fitted curve, though single readings scatter.

Biological target: Cytochrome P450 2D6 (Homo sapiens) (UniProt P10635)
Test: Cytochrome P450 family 2 subfamily D member 6 (CYP2D6) small molecule antagonists: luciferase biochemical (cell-free) qHTS assay (AID 1645840); note: nearly all actives have a fitted effect of over 55% in size
Details: P450-Glo CYP2D6 enzyme, luciferin luminescence, 1 h; series mostly up to 57.4 µM; activity change, negative = inhibition: at the top concentration
Summary of the method: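 P450-Glo luminescent screen: recombinant CYP2D6 enzyme–proluciferin substrate mix preincubated with compound 10 min at room temperature, then NADPH regeneration added for 1 h at room temperature. Detection reagent added for 20 min; luciferin light read as relative luminescence units.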
% is set by controls: 0 for no effect and ±100 for the full control effect; potency is the fitted concentration of half-maximal effect.

Chain of Cytochrome P450 2D6 (Homo sapiens) (P10635 whole entry, looked up): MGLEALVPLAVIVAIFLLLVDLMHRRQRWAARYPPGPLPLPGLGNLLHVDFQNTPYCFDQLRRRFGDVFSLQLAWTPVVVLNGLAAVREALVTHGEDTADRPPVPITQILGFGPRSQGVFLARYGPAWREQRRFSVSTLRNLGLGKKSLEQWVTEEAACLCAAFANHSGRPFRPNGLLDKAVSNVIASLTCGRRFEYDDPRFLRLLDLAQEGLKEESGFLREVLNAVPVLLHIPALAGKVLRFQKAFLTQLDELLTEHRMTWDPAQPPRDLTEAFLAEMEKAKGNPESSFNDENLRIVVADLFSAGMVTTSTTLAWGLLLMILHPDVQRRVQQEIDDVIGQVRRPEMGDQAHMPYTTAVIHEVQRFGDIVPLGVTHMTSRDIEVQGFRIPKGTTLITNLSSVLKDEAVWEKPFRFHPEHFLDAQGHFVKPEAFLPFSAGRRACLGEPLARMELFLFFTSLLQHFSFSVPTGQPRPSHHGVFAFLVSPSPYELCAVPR

Compound | activity change, negative = inhibition | Potency
COc1ccc(-n2nc(C(N)=O)c3c2C(=O)N(c2ccc(N4CCCCC4=O)cc2)CC3)cc1 | 3.17% (inactive) | –
CNC(=O)c1cc(Oc2ccc(NC(=O)Nc3cc(C(C)(C)C)nn3-c3ccc4ncccc4c3)c(F)c2)ccn1 | 0.0377% (inactive) | –
Nc1ncnc2c1c(-c1cnc3[nH]ccc3c1)nn2C1CCCC1 | -17.5% (inactive) | –
CN(C)c1nc(Cc2ccc(NC(=O)c3ccc4ccccc4c3)cc2)nc(Cl)c1CC(=O)O | 0.123% (inactive) | –
C1Cc2[nH]nc(-c3nn[nH]n3)c2C1 | -2.79% (inactive) | –
Nc1nc(Nc2ccc(S(N)(=O)=O)cc2)nn1C(=O)c1c(F)cccc1F | 3.54% (inactive) | –
COc1ccc(F)c(F)c1C(=O)c1cnc(NC2CCN(S(C)(=O)=O)CC2)nc1N | – | inactive
CC[C@@H]1C(=O)N(C)c2cnc(Nc3ccc(C(=O)NC4CCC(N5CCN(CC6CC6)CC5)CC4)cc3OC)nc2N1C(C)C (stereo not given in full) | – | inactive
Cc1[nH]nc2ccc(-c3cncc(OC[C@@H](N)Cc4ccccc4)c3)cc12 | – | 0.674 µM (active)
Cc1ccc(NC(=O)C2(c3ccc4c(c3)OC(F)(F)O4)CC2)nc1-c1cccc(C(=O)O)c1 | 5.23% (inactive) | –
C=CC(=O)Nc1cccc(Oc2nc(Nc3ccc(N4CCN(C)CC4)cc3OC)ncc2Cl)c1 | – | 23.9 µM (active)
Cc1cnc(-c2cnc(NCCNc3ccc(C#N)cn3)nc2-c2ccc(Cl)cc2Cl)[nH]1 | – | 1.51 µM (active)
COc1ccc(-c2cc3c(C)nc(N)nc3n(C3CCC(OCCO)CC3)c2=O)cn1 (stereo not given) | – | inactive
Nc1ccc(S(=O)(=O)Nc2ncccn2)cc1 | 9.84% (inactive) | –
COc1cc(C)c(Sc2cnc(NC(=O)c3ccc(CNC(C)C(C)C)cc3)s2)cc1C(=O)N1CCN(C(C)=O)CC1 (stereo not given) | – | 21.3 µM (active)
Cn1cc(-c2ccncc2)c(-c2ccc(OCc3ccc4ccccc4n3)cc2)n1 | – | 7.56 µM (active)
O=C(O)C1(Cc2cccc(Nc3nccs3)n2)CCC(Oc2cccc(Cl)c2F)CC1 (stereo not given) | -21.1% (inactive) | –
C=CC(=O)Nc1cccc(Oc2nc(Nc3ccc(N4CCN(C)CC4)cc3)ncc2Cl)c1 | – | 19 µM (active)
CNC(=O)c1ccc(N2C(=S)N(c3cnc(C#N)c(C(F)(F)F)c3)C(=O)C23CCC3)cc1F | -20.4% (inactive) | –
CCCCOc1c(C(=O)c2c(F)cc(C)cc2F)cnc2n[nH]cc12 | 0.959% (inactive) | –
Nc1ccn([C@@H]2CS[C@H](CO)O2)c(=O)n1 | 0.787% (inactive) | –
CN(C1CCc2c(c3ccccc3n2CC(=O)O)C1)S(=O)(=O)c1ccc(F)cc1 (stereo not given) | – | inactive
COc1cc(C(=O)N2CCC(N3CCN(C)CC3)CC2)ccc1Nc1ncc2c(n1)N(C)c1ccccc1C(=O)N2C | -2.76% (inactive) | –
CCCNC(=O)Nc1ccc(Oc2ncnc3cc(OC)c(OC)cc23)cc1Cl | -1.73% (inactive) | –
O=C(O)c1ccc2c(c1)nc(Nc1cccc(Cl)c1)c1ccncc12 | 0.683% (inactive) | –
